# Assay outcomes: PubChem, The Scripps Research Institute Molecular Screening Center
# A selection: hits, their analogues and other compounds. The true share with any hit is near 3.5%.
# MITF primary: inhibitors of human MITF | inhibition, % at 2.6 µM | hit rate 0.91% among 650,000 | AlphaScreen MITF homodimerization, bead proximity signal; in the data active = inhibition above about 50%
# GPR151 activ: activates the human receptor GPR151 | Q8TDV0 | PathHunter beta-arrestin GPR151 cells, luminescence | activation, % at 11.2 µM | hit rate 1% among 650,000 | AID 1508602; in the data active = activation above about 4.9%
# Target sequence (Q8TDV0 whole entry, looked up): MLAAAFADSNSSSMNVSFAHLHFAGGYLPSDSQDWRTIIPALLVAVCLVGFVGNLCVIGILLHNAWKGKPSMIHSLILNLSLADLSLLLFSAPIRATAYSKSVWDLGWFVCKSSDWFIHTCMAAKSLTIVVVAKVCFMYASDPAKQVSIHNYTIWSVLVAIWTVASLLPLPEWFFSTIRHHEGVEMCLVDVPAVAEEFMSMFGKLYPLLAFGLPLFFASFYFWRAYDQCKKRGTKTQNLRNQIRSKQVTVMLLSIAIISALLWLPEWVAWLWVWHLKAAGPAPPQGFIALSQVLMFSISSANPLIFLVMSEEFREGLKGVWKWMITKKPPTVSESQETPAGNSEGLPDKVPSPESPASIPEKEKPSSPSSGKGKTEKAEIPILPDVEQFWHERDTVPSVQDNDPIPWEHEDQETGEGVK
# TEAD-YAP block: TEAD-YAP interaction inhibition | HEK-TIYL cells, TEAD-Gal4/YAP UAS-luciferase luminescence | inhibition, % at 9.12 µM | hit rate 1.4% among 640,000 | AID 1259422; in the data active = inhibition above about 32%
# FBW7 activator: human FBW7 E3 ligase activation, primary screen; Q969H0; AlphaScreen FBW7–phospho-cyclin E peptide binding, activator screen; normalized activity (activation), % at 26.1 µM; hit rate 0.13% among 650,000; AID 1259310; in the data active = normalized activity above about 1.9%;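 note: purified mutant Fbw7 with reduced substrate affinity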
# GPR151 confirm: human GPR151 activation, confirmation screen. shares compounds with GPR151 activ. activation, % at 11.2 µM. 6,700 tested, under 10 active. GPR151 PathHunter beta-arrestin cells, luminescence, 90 min; % of EA-reagent control over plate median;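 active = mean percent activation across replicates above the confirmation screen cutoff of 4.91%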
# GPR119 counter: counter-screen for GPR151 activators: effect on human GPR119. GPR119 PathHunter beta-arrestin cells, luminescence, 90 min; 0 = compound-well median, 100 = enzyme-acceptor control. shares compounds with GPR151 activ. AID 1508611. activation, % at 11.2 µM. hit rate 0.3% among 6,700;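 active = mean percent activation in the counterscreen above 29.09%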;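 note: counterscreen on off-target GPR119 to flag nonselective hits from the GPR151 activator screen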
# Numbers stand for hits; 0 = inactive; - = no result shown.
SMILES,MITF primary,GPR151 activ,TEAD-YAP block,FBW7 activator,GPR151 confirm,GPR119 counter
CC(=O)Oc1cccc(C(=O)Nc2nc(C(C)(C)C)cs2)c1,0,7.3,0,0,0,0
COc1cc(-c2nc(-c3cccc(C(F)(F)F)c3)c(-c3ccccc3)[nH]2)cc(OC)c1O,0,0,0,0,-,-
COc1ccc(-c2ncc(C(=O)NC3CCN(Cc4ccccc4)CC3)s2)cn1,0,0,0,0,-,-
CC(C)(C)C(=O)Nc1ccnn1C1CCN(Cc2cccc3nonc23)CC1,0,0,0,0,-,-
CCCCCCCC(=O)N/N=C/c1ccccc1OC,0,17,0,0,0,0
Cc1ccc(CN2CCN(Cc3ccc4c(c3)OCCO4)CC2CCO)o1 (configuration not stated),0,5.9,0,0,0,0
CCC1CCc2c(sc3nc(SCC(=O)Nc4c(C)cccc4C)n(-c4ccccc4)c(=O)c23)C1 (configuration not stated),0,8.1,0,0,0,0
CCOC(=O)N1CCC(N(CCOC)C(=S)Nc2cccc(OC)c2)CC1,0,8.6,0,0,0,0
CCNC(=O)/C(=C/c1cccc([N+](=O)[O-])c1)NC(=O)c1ccc(C)cc1,0,5.9,0,0,0,0
COc1cc(Nc2cc(Nc3ccccn3)ncn2)cc(OC)c1OC,0,0,0,0,-,-
NC1=NN(c2ccccc2)C(=O)C1,0,0,0,0,-,-
CCCS(=O)(=O)N1CCN=C1SCc1ccccc1,0,0,0,0,-,-
Cn1c2ccccc2c2nnc(SCC(=O)Nc3ncccn3)nc21,0,0,0,0,-,-
COc1cc(/C=N\NC(=O)c2c(C)nc3ccc(Cl)cn23)cc(OC)c1OC,0,0,0,0,-,-
CCN(CC)C(=O)C1CCCN(c2ncc(C(=O)NCc3nc4ccccc4[nH]3)s2)C1 (configuration not stated),0,0,0,0,-,-
COc1ccc2c(c1)c(CC(=O)Nc1nnc(C)o1)c(C)n2C(=O)c1ccc(Cl)cc1,0,5.7,0,0,0,0
COc1cccc(CC(=O)N2CCc3nnc(CNC(=O)CCc4cccnc4)n3CC2)c1,0,5.7,0,0,0,0
CCOc1cccc(-c2cc(C(=O)N/N=C(\C)c3cccs3)[nH]n2)c1,0,0,0,0,-,-
O=C(c1cccc(S(=O)(=O)N2CCCC2)c1)c1nnc(-c2ccncc2)o1,0,8.2,0,0,0,0
COc1ccc(/C=N/NC(=S)Nc2cccc(C(=O)O)c2)c(OC)c1,0,0,0,0,-,-
Cc1ccc([N+](=O)[O-])cc1S(=O)(=O)Nc1ccccc1C(=O)O,0,0,0,0,-,-
Ic1ccc(OCCCCN2CCNCC2)cc1,0,0,0,0,-,-
CC(C)OC(=O)CC(NC(=O)OC(C)(C)C)c1ccccc1 (configuration not stated),0,8.1,-,0,0,0
COc1ccc(NC(=O)c2cc3ccc(OC)cc3oc2=Nc2ccc(C(=O)O)cc2)c(OC)c1,0,11.1,0,0,0,0
COC(=O)C(Cc1c[nH]c2ccccc12)NC(=O)C(=O)c1c(C)[nH]c2ccccc12 (configuration not stated),0,6.9,0,0,0,0
SMILES,MITF primary,GPR151 activ,TEAD-YAP block,FBW7 activator,GPR151 confirm,GPR119 counter
Brc1ccc2ncnc(Nc3cccc4ccccc34)c2c1,0,11,0,0,0,0
CCOc1cc(C=C(C#N)C#N)ccc1OC(=O)c1cccs1,0,12,0,0,0,0
COc1ccc(C(=O)Nc2nnc(-c3ccc(Br)cc3)s2)cc1OC,0,0,0,0,-,-
O=C1N[C@@H](Cc2ccccc2)C(=O)N2CCN(C(=O)OCc3ccccc3)C[C@H]12,0,0,0,0,-,-
O=C1NN(c2ccc(F)c(Cl)c2)C(=O)/C1=C\c1cccc(I)c1,0,5.2,0,0,0,0
COCCNC(=O)C1C2C=CC3(CN(Cc4ccc(C)cc4)C(=O)C13)O2 (configuration not stated),0,13.6,0,0,0,0
CCOc1c(Br)ccc2c1sc1nc[nH]c(=O)c12,0,0,0,0,-,-
COCC(=O)NC1CCN(C(=S)Nc2ccc(Cl)cc2)CC1,0,7.4,0,0,0,0
CN1C(=O)/C(=c2/s/c(=C3\Sc4ccccc4N3C)c(=O)n2C)SC1=S,0,0,0,0,-,-
CCOc1cccc(CNn2cnnc2)c1OCc1ccccc1,0,5.5,0,0,0,0
Cc1ccc(N(Cc2ccc(C(=O)NC(C)c3ccccc3)cc2)S(C)(=O)=O)cc1C (configuration not stated),0,5.5,0,0,0,0
Cc1nc2sccn2c1C(=O)N1CCCC1,0,0,0,0,-,-
COc1ccc(NS(=O)(=O)c2ccc(Br)c(C(=O)Nc3ccccc3)c2)cc1,0,6.2,0,0,0,0
